These results are taken from PubChem BioAssay (NCI).

About 83,000 compounds went through this panel and 20% of them were active in at least one assay; those are over-represented in the sample as a whole.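 Method: cells in 96-well plates; compound added at one concentration; 48 h incubation; percent growth measured; values under 10 scored active.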 Unmarked numbers belong to inactive results. Activity calls are given as the source filed them.

What all share (test): NCI-60 one-dose screen, 48 h (100 = growth as untreated, 0 = no growth, -100 = all killed)
In one assay the test system is HCT-15 colon. Particulars: 10 µM unless noted.
The next assay relates to HT29 colon. Particulars: 10 µM unless noted.
A further assay relates to SNB-75 CNS. The settings on record: 10 µM unless noted.
Another assay deals with SNB-19 CNS. The settings on record: 10 µM unless noted.
The test system of the next assay is PC-3 prostate. The settings on record: 10 µM unless noted.
The next assay deals with SK-MEL-5 melanoma. Particulars: 10 µM unless noted.
The subject of a further assay is UACC-62 melanoma. Particulars: 10 µM unless noted.
The test system of the next assay is SK-MEL-28 melanoma. Particulars: 10 µM unless noted.
The next assay deals with SK-MEL-2 melanoma. The settings on record: 10 µM unless noted.
The next assay deals with EKVX NSCLC. The settings on record: 10 µM unless noted.
Another assay relates to SN12C renal. Particulars: 10 µM unless noted.
A further assay has as its system UO-31 renal. The settings on record: 10 µM unless noted.
The subject of another assay is TK-10 renal. Particulars: 10 µM unless noted.
A further assay relates to ACHN renal. The settings on record: 10 µM unless noted.
For another assay, the system named is CAKI-1 renal. The settings on record: 10 µM unless noted.
The next assay relates to A498 renal. Particulars: 10 µM unless noted.
The test system of the next assay is CCRF-CEM leukemia. Particulars: 10 µM unless noted.
Another assay concerns MOLT-4 leukemia. Particulars: 10 µM unless noted.
Another assay relates to U251 CNS. Particulars: 10 µM unless noted.
A further assay deals with LOX IMVI melanoma. The settings on record: 10 µM.

Take `O=C(N=Nc1c(O)[nH]c2ccc([N+](=O)[O-])cc12)c1ccc2nc(-c3ccccc3)[nH]c2c1`: the growth in the assay with HCT-15 colon is 105%; in the assay on HT29 colon, 110%; in the assay with SNB-75 CNS, 95.7%; in the assay on SNB-19 CNS it was 43.6%; in the assay on PC-3 prostate, 53.3%; with SK-MEL-5 melanoma it was 97.7%. Also, the growth is 75.5% in the assay with UACC-62 melanoma; 60.8% in the assay with SK-MEL-28 melanoma; 77% with SK-MEL-2 melanoma; 97.5% in the assay with EKVX NSCLC; 49.5% with SN12C renal; 84.4% with UO-31 renal. Besides, the growth was 140% in the assay with TK-10 renal; 101% with ACHN renal; 91.7% with CAKI-1 renal; 122% in the assay on A498 renal; 32.7% in the assay with CCRF-CEM leukemia; 43.3% in the assay on MOLT-4 leukemia.
For the compound `COc1ccc(N2N=C(c3ccc4c(c3)OCO4)CC2c2cccc(NC(=O)CCCNS(=O)(=O)c3ccc(F)cc3)c2)cc1` (stereo not drawn), the growth in the assay with HCT-15 colon was 57.8%; in the assay with HT29 colon, 61.3%; in the assay with SNB-75 CNS, 50.6%; in the assay on U251 CNS, 59.2%; in the assay on PC-3 prostate it was 42.5%; in the assay with SK-MEL-5 melanoma it was 48%. Also, the growth in the assay with UACC-62 melanoma is 66.4%; with LOX IMVI melanoma, 66.4%; in the assay on SK-MEL-28 melanoma, 75.4%; in the assay with SK-MEL-2 melanoma, 73.5%; in the assay with EKVX NSCLC, 52.1%; in the assay with UO-31 renal it was 56.2%. Besides, the growth was 66.8% with TK-10 renal; 59.2% in the assay on ACHN renal; 49% with CAKI-1 renal; 67.6% in the assay on A498 renal; 53.5% in the assay with CCRF-CEM leukemia; 33.4% in the assay on MOLT-4 leukemia.
For `Cc1ccc(-n2c(-c3cc4ccccc4nc3Cl)noc2=O)cc1`, the growth with HCT-15 colon is 39.1%; in the assay on HT29 colon, 110%; in the assay on SNB-75 CNS, 40.1%; in the assay with U251 CNS, 83.7%; in the assay on PC-3 prostate it was 75.5%; with SK-MEL-5 melanoma, 66.1%. Moreover, the growth is 56% in the assay with UACC-62 melanoma; 85.1% with LOX IMVI melanoma; 97.1% in the assay with SK-MEL-28 melanoma; 80.9% in the assay with SK-MEL-2 melanoma; 47.5% in the assay with EKVX NSCLC; 72.4% in the assay with UO-31 renal. Besides, the growth in the assay with TK-10 renal is 122%; in the assay on ACHN renal it was 93.6%; in the assay on CAKI-1 renal, 49.8%; in the assay with A498 renal, 137%; in the assay with CCRF-CEM leukemia, 84.6%; in the assay with MOLT-4 leukemia, 76.5%.
On to `Cc1cc(=O)oc2cc(OCCOc3ccc(/C=C/C(=O)Nc4ccccc4N)cc3)ccc12`, for which the growth is 39.7% with HCT-15 colon; 30.5% in the assay on HT29 colon; 36.6% with SNB-75 CNS; 30.7% with U251 CNS; 32.1% in the assay on PC-3 prostate; -87.6% (active) in the assay with SK-MEL-5 melanoma. Further, the growth was 33.2% in the assay on UACC-62 melanoma; -73.2% (active) in the assay on LOX IMVI melanoma; 39.9% with SK-MEL-28 melanoma; 59.1% in the assay on SK-MEL-2 melanoma; 38.8% in the assay with EKVX NSCLC; 7.73% (active) in the assay with UO-31 renal. For the same compound, the growth with TK-10 renal is 43.3%; in the assay on ACHN renal it was 37.1%; in the assay on CAKI-1 renal, 30.7%; in the assay with A498 renal, 14.4%; with CCRF-CEM leukemia it was 6.51% (active); in the assay with MOLT-4 leukemia, 4.54% (active).
Consider `Cc1ccc2c(N)c(C(=O)Nc3ccc(-c4ccccc4)cc3)sc2n1`, for which the growth with HCT-15 colon was 58.7%; in the assay with HT29 colon it was 84.3%; in the assay on SNB-75 CNS it was 53.8%; in the assay on SNB-19 CNS, 63.5%; in the assay on PC-3 prostate, 68.5%; in the assay with SK-MEL-5 melanoma, 20.3%. The growth with UACC-62 melanoma was 72.2%; in the assay with SK-MEL-28 melanoma, 85.1%; in the assay on SK-MEL-2 melanoma it was 58.9%; with EKVX NSCLC it was 22.7%; in the assay with SN12C renal it was 65.1%; in the assay with UO-31 renal, 56.1%. In addition, the growth in the assay on ACHN renal was 60.1%; in the assay with CAKI-1 renal it was 59.4%; with A498 renal, 114%; with CCRF-CEM leukemia it was 55.4%; in the assay with MOLT-4 leukemia it was 50.9%.
For `COc1cc2c(c(OC)c1OC)C(=O)CC(c1cccc(NC(=O)[C@@H](N)CC(C)C)c1)O2` (stereo partly drawn), the growth with HCT-15 colon is 95.3%; in the assay on HT29 colon, 108%; with SNB-75 CNS it was 97.8%; in the assay with SNB-19 CNS, 91.2%; in the assay on PC-3 prostate, 97.2%; with SK-MEL-5 melanoma, 96.7%. For the same compound, the growth was 96.8% with UACC-62 melanoma; 115% in the assay on SK-MEL-28 melanoma; 99.3% with SK-MEL-2 melanoma; 99.1% with EKVX NSCLC; 84.4% in the assay with SN12C renal; 78% with UO-31 renal. Moreover, the growth with TK-10 renal was 115%; in the assay with ACHN renal, 103%; in the assay with CAKI-1 renal it was 80.6%; with A498 renal, 89.3%; with CCRF-CEM leukemia it was 97.6%; in the assay with MOLT-4 leukemia, 96.1%.
With `COc1cc(-c2ccc(/C=N/NC(=O)c3[nH]c4ccc(Br)cc4c3-c3ccccc3)o2)cc(OC)c1OC`, the growth in the assay with HCT-15 colon is 69.2%; in the assay on HT29 colon it was 96.4%; in the assay on SNB-75 CNS, 74.4%; in the assay with SNB-19 CNS it was 52.4%; in the assay on PC-3 prostate, 68.8%; in the assay with SK-MEL-5 melanoma, 92.2%. The growth in the assay on UACC-62 melanoma was 77.2%; with SK-MEL-28 melanoma, 86.8%; with SK-MEL-2 melanoma, 107%; with EKVX NSCLC it was 65.7%; in the assay on SN12C renal, 96.3%; in the assay with UO-31 renal it was 102%. For the same compound, the growth with TK-10 renal was 112%; in the assay on ACHN renal it was 76%; with CAKI-1 renal, 74.5%; in the assay with A498 renal, 134%; in the assay on CCRF-CEM leukemia, 69.5%; with MOLT-4 leukemia, 77.3%.
On to `S=c1c2ccccc2nc2n1CCc1c-2[nH]c2ccccc12`, for which the growth in the assay with HCT-15 colon was 68.9%; in the assay on HT29 colon it was 78.8%; in the assay on SNB-75 CNS, 0.815% (active); in the assay on SNB-19 CNS it was 16.1%; in the assay with PC-3 prostate it was 60.8%; in the assay on SK-MEL-5 melanoma, 67%. In addition, the growth in the assay on UACC-62 melanoma is 64.1%; with SK-MEL-28 melanoma it was 74.8%; in the assay with SK-MEL-2 melanoma, 72.9%; in the assay with EKVX NSCLC, 50.6%; in the assay on SN12C renal, 60.9%; in the assay on UO-31 renal it was 56.8%. In addition, the growth in the assay with TK-10 renal was 69%; with ACHN renal, 42.4%; with CAKI-1 renal, 36.6%; in the assay on A498 renal, 112%; in the assay on CCRF-CEM leukemia it was 96.2%; in the assay on MOLT-4 leukemia, 74.1%.
